In PubChem BioAssay (NCI):
About 79,000 compounds went through this panel and 15% of them were active in at least one assay; those are over-represented in the sample as a whole. Unmarked numbers belong to inactive results. Calls of active or inactive are those of the source. No stated cut-off is given here; in the data, active means growth inhibition above about 70%; inactive means the rest.

Tests used:
[1] = NCI Yeast Anticancer Drug Screen. Data for the rad50 strain (AID 155);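 further: 0% = growth of vehicle-only cultures of the same strain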; settings: S. cerevisiae rad50 strain growth inhibition, active compounds read high
Outline: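 Inhibition values express reduced yeast growth in compound-treated cultures relative to vehicle-treated controls.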

[2] = NCI Yeast Anticancer Drug Screen. Data for the mec2-1 strain (AID 157); settings: S. cerevisiae mec2-1 strain, active compounds read high
Outline: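 Cells of the genetically defined mec2-1 yeast strain are incubated with test compound. Inhibition of growth is calculated against vehicle-treated controls.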

[3] = NCI Yeast Anticancer Drug Screen. Data for the sgs1 mgt1 strain (AID 161);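 further: 0% = growth of cultures given vehicle only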; settings: S. cerevisiae sgs1 mgt1 strain, active compounds read high
Outline: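 Test agents were incubated with a DNA-repair-mutant yeast strain. Growth was then read and compared against vehicle-treated controls.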

[4] = NCI Yeast Anticancer Drug Screen. Data for the cln2 rad14 strain (AID 165);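 further: 0% = growth equal to vehicle treated cultures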; settings: S. cerevisiae cln2 rad14 strain, active compounds read high
Outline: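 The screen exposed genetically defined yeast (cln2 rad14) to test compounds and scored growth inhibition relative to vehicle-treated controls.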

[5] = NCI Yeast Anticancer Drug Screen. Data for the bub3 strain (AID 167); settings: S. cerevisiae bub3 mutant strain, active compounds read high
Outline: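 Steps: expose the mutant yeast strain to compound; grow alongside vehicle-treated cultures; measure growth; express inhibition against the vehicle cultures.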

[6] = NCI Yeast Anticancer Drug Screen. Data for the mlh1 rad18 strain (AID 175); settings: S. cerevisiae mlh1 rad18 strain growth inhibition, active compounds read high
Outline: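 Compound-treated yeast growth, normalised to vehicle controls. Strain bears defined DNA repair mutations.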

[7] = at 5.0 µM (retest, dose inferred, filed as 0.5)
[8] = at 50.0 µM (retest, dose inferred, filed as 5.0)

Compound	growth inhibition [1, 7] [%]	growth inhibition [1, 8]	growth inhibition ([1]; at 50.0 µM)	growth inhibition [2, 7] [%]	growth inhibition [2, 8]	growth inhibition ([2]; at 50.0 µM)	growth inhibition [3, 7] [%]	growth inhibition [3, 8]	growth inhibition ([3]; at 50.0 µM)	growth inhibition [4, 7] [%]	growth inhibition [4, 8]	growth inhibition ([4]; at 50.0 µM)	growth inhibition [5, 7] [%]	growth inhibition [5, 8]	growth inhibition ([5]; at 50.0 µM)	growth inhibition [6, 7] [%]	growth inhibition [6, 8]	growth inhibition ([6]; at 50.0 µM)
O=Cc1c(O)ccc2ccccc12.[Cu+2]	-27	95% (active)	99.3% (active)	-2	47%	99.2% (active)	-7	97% (active)	99.2% (active)	-19	42%	99% (active)	-54	94% (active)	98.8% (active)	-14	97% (active)	99.2% (active)
CCCN(Cc1ccccc1)S(=O)(=O)c1ccc(C)cc1	-4	95% (active)	-14.1%	-4	97% (active)	-3.65%	-5	95% (active)	16%	-6	93% (active)	-19.5%	7	96% (active)	63.7%	-5	96% (active)	-7.75%
CC(SC1=CC(=O)c2c(O)ccc(O)c2C1=O)C(=O)O (configuration not stated)	9	-19%	22.6%	-4	-2%	11.8%	19	5%	19.9%	-5	-6%	-27.6%	-6	-5%	4%	-5	-6%	25.1%
O=[N+]([O-])c1nccn1CCCNCCCn1ccnc1[N+](=O)[O-]	27	28%	0.45%	0	-2%	1.2%	15	26%	-6.7%	24	17%	-20.1%	8	14%	-14.9%	24	20%	21.1%
COc1ccc2c(c1)CCCN2CCCCCCCN1CCCCC1	13	49%	72.5% (active)	16	34%	45.5%	26	73% (active)	77.1% (active)	22	58%	90.2% (active)	34	64%	83.5% (active)	32	73% (active)	63.1%
O=C(c1cccs1)N(C(=S)N1CCN(c2ccccn2)CC1)C1CCCCC1	4	66%	54.5%	-8	61%	54.8%	8	31%	67.2%	15	44%	38.8%	2	31%	68.6%	8	29%	49.6%
Cc1ccc(Nc2nc(C)c(C(/C=C/c3ccc4c(c3)OCO4)=N/Nc3ccc([N+](=O)[O-])cc3[N+](=O)[O-])s2)c([N+](=O)[O-])c1	43	43%	53.5%	36	36%	69%	37	37%	89.5% (active)	23	23%	68.2%	33	33%	67.7%	37	37%	81.7% (active)
CCC(C1SC(=S)NC1=O)C1SC(=S)NC1=O (configuration not stated)	3	13%	99.3% (active)	-1	29%	99.6% (active)	10	41%	99.4% (active)	-9	-2%	82.9% (active)	-4	6%	99.5% (active)	-1	35%	99% (active)
Cc1cc2c(C(C)C)c(O)c(O)c3coc(/c1=c1/c(C)cc4c(C(C)C)c(=O)c(=O)c5coc1c45)c32	-1	97% (active)	98.9% (active)	23	99% (active)	99.2% (active)	25	99% (active)	99% (active)	-25	98% (active)	98.8% (active)	-3	97% (active)	98.5% (active)	29	98% (active)	99.2% (active)
